# Source: PubChem BioAssay
# The source made the active and inactive calls.
# Legend:
# [1] = target: Albumin (Bos taurus) (UniProt P02769); test: bovine serum albumin binders on microarray, profiling panel, artefact control for SMM control protein annotation, biochemical, small-molecule microarray, Alexa647 label, 635/667 nm fluorescence (AID 1118); conditions: BSA-A647 binding, fluorescence 635 nm, higher = more signal;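 also: score merges 667 nm emission intensity and signal-to-noise per printed compound spot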
# [2] = small-molecule microarray binders of probe aXIP, primary screen, biochemical, NeuroSMM set, 635/667 nm fluorescence (AID 1119); conditions: higher = more signal, called active from +8 up or from −8 down;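 also: probe is the protein aXip251-270 applied at 1 µg/mL to compound-printed slides; binding of probe to printed compounds measured as 667 nm fluorescence plus signal to noise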
# [3] = small-molecule binders of probe aNOTCH3, primary screen, biochemical, small-molecule microarray, 635/667 nm fluorescence (AID 1120); conditions: higher = more signal;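 also: probe is a biotin-tagged antibody raised against NOTCH3 rather than NOTCH3 protein; score merges spot fluorescence near 667 nm with spot signal to noise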
# [4] = small-molecule binders of probe aNOTCH2, primary screen, biochemical, small-molecule microarray, 635/667 nm fluorescence (AID 1121); conditions: higher = more signal;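 also: score merges feature fluorescence read at 667 nm with its signal to noise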
# [5] = target: Carbonic anhydrase 2 (Homo sapiens) (UniProt P00918); test: CAII small-molecule binders, profiling panel, biochemical, small-molecule microarray, Alexa647-labelled CAII (AID 1122); conditions: CAII-A647 binding fluorescence, higher = more signal
# [6] = COS7 lysate on small-molecule microarray, probe aHis, 635 nm (AID 1123); conditions: COS7 cell lysate, fluorescence, higher = more signal;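 also: z-score combines 667nm fluorescence intensity with signal-to-noise per printed compound spot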
# [7] = compound binding in COS7 lysate, probe aLAP1, primary screen, cell lysate, small-molecule microarray (AID 1124); conditions: probe aLAP1, fluorescence, higher = more signal;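 also: lysate comes from COS7 cells expressing LAP1 and is applied at 0.3 µg/mL; score merges spot fluorescence near 667 nm with signal-to-noise over triplicate slides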
# [8] = tested on: Sam68 (KHDRBS1); test: Sam68 small-molecule binders, primary screen, biochemical, small-molecule microarray, 635 nm fluorescence (AID 1125); conditions: small-molecule microarray binding, higher = more signal;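 also: score merges 667 nm channel intensity with signal to noise over triplicate slides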
# [9] = tested on: Chordin-like protein 2 (CHRDL2); test: CHRDL2 small-molecule binders, primary screen, biochemical, small-molecule microarray, 635 nm fluorescence (AID 1126); conditions: small-molecule microarray binding, fluorescence 635 nm; higher = more signal;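 also: printed compound slides probed with Chrdl2 protein at 4 µg/mL for 1 h at 4 C; score merges 667 nm emission intensity with signal to noise over three replicate slides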
# [10] = target: Concanavalin-A (Canavalia ensiformis) (UniProt P02866); test: ConA small-molecule binders, primary screen, artefact control for SMM control protein annotation, biochemical, small-molecule microarray, Alexa647 label, 635 nm (AID 1127); conditions: ConA-A647 binding fluorescence, higher = more signal;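 also: z combines 667 nm emission intensity with signal-to-noise across three replicate slides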
# [11] = anti-His antibody binders, primary screen, artefact control for SMM control protein annotation, biochemical, small-molecule microarray, 635 nm fluorescence (AID 1128); conditions: anti-His Alexa647 antibody binding, higher = more signal;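 also: score merges feature fluorescence with signal-to-noise for each printed compound spot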
# [12] = tested on: Human papillomavirus type 1a E7 protein (residues 1-88); test: HPV1a E7 small-molecule binders, primary screen, biochemical, small-molecule microarray, residues 1-88, 635 nm (AID 1129); conditions: small-molecule microarray binding, fluorescence 635 nm; higher = more signal
# [13] = target: Focal adhesion kinase 1 (Homo sapiens) (UniProt Q05397); test: small-molecule microarray binders of FAK, primary screen, biochemical, 635/667 nm fluorescence, BSA, DTT (AID 1130); conditions: PTK2 binding, 635 nm fluorescence, higher = more signal;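 also: composite of spot emission at 667 nm and signal to noise over triplicate slides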
# [14] = tested on: Fibrinogen (Alexa647-labelled); test: fibrinogen binders on compound microarrays, profiling panel, artefact control for SMM control-protein annotation, biochemical, small-molecule microarray, 635/667 nm fluorescence (AID 1131); conditions: fibrinogen-A647 binding fluorescence, higher = more signal;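 also: z-score merges 667 nm fluorescence with per-spot signal-to-noise over triplicate slides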
# [15] = target: Follistatin (Homo sapiens) (UniProt P19883); test: follistatin binders on small-molecule microarrays, primary screen, biochemical, small-molecule microarray, 635/667 nm fluorescence (AID 1132); conditions: FST binding, 635 nm fluorescence, higher = more signal
# [16] = target: Fibroblast growth factor 2 (Homo sapiens) (UniProt P09038); test: FGF2 binders on small-molecule microarrays, primary screen, biochemical, small-molecule microarray, 635/667 nm fluorescence (AID 1133); conditions: small-molecule microarray binding, FGF2, fluorescence 635/667; higher = more signal
# [17] = mitochondrial membrane potential change in A549 cells, profiling panel, cell-based, JC-1 fluorescence, basal, 24 h, 100 nL (AID 1138); conditions: higher = more signal;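 also: A549 lung adenocarcinoma cells under basal conditions with no added stimulus; test concentration not given here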
# [18] = tested on: Lefty1; test: Lefty1 binders on small-molecule microarrays, primary screen, biochemical, small-molecule microarray, 635/667 nm fluorescence (AID 1139); conditions: small-molecule microarray binding, fluorescence 635/667; higher = more signal
# [19] = tested on: wheat germ agglutinin (Triticum aestivum), Alexa647-labelled; test: wheat germ agglutinin binders on compound microarrays, profiling panel, artefact control for SMM control-protein annotation, biochemical, small-molecule microarray, 635/667 nm fluorescence (AID 1140); conditions: WGA-A647 binding, 635 nm fluorescence, higher = more signal;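 also: score merges 667 nm feature emission with signal to noise over triplicate slides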
# [20] = target: Luciferin 4-monooxygenase (Photinus pyralis) (UniProt P08659); test: firefly luciferase enzyme inhibitors, primary screen, biochemical, luminescence, purified enzyme, 2006 set (AID 1141); conditions: SteadyGlo luminescence, 30 min, higher = more signal, called active from +8 up or from −8 down;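 also: cell-free assay with purified firefly luciferase at 100 ng per well in PBS; test concentration not given here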
# Luciferin 4-monooxygenase (Photinus pyralis), sequence (P08659 whole entry, looked up): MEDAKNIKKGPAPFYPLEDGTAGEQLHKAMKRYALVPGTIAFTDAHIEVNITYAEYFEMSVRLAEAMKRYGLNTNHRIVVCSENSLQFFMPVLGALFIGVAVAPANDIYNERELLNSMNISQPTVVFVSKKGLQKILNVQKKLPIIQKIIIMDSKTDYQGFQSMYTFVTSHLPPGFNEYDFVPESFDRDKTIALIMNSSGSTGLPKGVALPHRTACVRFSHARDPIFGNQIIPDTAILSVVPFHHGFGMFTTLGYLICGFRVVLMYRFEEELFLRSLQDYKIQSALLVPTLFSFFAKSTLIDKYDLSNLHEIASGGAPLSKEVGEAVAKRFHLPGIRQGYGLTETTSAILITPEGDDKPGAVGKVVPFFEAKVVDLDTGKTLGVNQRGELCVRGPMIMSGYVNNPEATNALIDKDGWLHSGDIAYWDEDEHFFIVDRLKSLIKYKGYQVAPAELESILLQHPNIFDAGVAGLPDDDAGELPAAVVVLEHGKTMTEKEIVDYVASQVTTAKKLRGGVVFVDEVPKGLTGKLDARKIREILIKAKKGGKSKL
# Fibroblast growth factor 2 (Homo sapiens), sequence (P09038 whole entry, looked up): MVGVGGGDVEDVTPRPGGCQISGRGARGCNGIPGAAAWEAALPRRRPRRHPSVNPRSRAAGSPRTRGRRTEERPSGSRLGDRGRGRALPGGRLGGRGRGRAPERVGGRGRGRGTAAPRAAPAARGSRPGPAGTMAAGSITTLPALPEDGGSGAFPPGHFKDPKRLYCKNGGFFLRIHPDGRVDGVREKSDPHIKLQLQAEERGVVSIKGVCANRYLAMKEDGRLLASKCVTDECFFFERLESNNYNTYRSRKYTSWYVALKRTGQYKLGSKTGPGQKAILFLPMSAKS
# Focal adhesion kinase 1 (Homo sapiens), sequence (Q05397 whole entry, looked up): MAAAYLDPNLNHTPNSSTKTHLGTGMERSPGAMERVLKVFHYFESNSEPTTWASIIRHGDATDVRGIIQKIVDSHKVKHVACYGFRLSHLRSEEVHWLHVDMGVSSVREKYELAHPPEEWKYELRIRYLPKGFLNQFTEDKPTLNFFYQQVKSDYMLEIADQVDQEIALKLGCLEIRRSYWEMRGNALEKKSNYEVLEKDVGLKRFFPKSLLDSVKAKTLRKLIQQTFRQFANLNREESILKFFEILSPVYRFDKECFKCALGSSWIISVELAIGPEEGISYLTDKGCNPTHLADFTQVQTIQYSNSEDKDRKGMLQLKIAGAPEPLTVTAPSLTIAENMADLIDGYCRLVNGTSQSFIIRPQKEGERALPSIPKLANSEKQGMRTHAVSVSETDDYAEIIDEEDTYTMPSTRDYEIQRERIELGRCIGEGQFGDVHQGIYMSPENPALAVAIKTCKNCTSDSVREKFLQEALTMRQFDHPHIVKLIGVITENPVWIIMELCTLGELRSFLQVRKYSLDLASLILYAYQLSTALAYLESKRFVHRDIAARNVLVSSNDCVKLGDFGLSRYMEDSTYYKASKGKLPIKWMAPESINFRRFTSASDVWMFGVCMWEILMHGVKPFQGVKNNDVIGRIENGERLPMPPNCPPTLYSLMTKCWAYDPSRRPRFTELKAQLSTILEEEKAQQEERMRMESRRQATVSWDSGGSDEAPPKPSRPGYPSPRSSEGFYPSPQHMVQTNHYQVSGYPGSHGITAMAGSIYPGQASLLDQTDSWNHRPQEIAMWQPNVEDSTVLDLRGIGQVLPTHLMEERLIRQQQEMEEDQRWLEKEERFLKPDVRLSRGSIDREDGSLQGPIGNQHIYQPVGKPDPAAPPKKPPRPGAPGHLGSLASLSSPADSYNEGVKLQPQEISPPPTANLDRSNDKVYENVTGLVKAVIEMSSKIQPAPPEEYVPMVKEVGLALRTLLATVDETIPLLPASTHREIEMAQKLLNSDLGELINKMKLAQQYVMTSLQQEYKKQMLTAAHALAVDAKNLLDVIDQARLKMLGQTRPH
# Albumin (Bos taurus), sequence (P02769 whole entry, looked up): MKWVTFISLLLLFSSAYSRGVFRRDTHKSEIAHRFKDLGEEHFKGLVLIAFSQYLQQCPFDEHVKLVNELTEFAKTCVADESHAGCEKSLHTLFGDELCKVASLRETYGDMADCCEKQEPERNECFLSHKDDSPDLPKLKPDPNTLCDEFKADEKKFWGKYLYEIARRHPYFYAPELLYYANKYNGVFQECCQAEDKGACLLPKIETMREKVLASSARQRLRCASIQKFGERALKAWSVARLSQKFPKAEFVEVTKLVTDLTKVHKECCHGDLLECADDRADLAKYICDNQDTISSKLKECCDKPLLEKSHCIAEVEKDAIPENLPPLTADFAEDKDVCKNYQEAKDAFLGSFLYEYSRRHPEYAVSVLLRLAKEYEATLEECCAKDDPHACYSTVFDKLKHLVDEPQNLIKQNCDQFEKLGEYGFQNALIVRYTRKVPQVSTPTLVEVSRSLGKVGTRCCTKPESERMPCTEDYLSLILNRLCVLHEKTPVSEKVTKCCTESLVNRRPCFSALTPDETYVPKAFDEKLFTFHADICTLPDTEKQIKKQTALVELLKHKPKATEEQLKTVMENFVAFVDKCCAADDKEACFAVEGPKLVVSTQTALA
# Follistatin (Homo sapiens), sequence (P19883 whole entry, looked up): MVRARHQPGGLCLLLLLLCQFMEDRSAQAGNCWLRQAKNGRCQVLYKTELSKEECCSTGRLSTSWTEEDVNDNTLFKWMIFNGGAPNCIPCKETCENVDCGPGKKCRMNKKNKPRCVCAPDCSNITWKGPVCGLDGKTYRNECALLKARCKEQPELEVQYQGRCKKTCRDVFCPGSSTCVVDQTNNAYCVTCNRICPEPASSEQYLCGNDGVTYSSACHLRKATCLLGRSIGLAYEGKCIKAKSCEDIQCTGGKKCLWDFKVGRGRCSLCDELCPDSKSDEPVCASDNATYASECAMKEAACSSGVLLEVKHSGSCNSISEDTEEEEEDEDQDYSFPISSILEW
# Concanavalin-A (Canavalia ensiformis), sequence (P02866 whole entry, looked up): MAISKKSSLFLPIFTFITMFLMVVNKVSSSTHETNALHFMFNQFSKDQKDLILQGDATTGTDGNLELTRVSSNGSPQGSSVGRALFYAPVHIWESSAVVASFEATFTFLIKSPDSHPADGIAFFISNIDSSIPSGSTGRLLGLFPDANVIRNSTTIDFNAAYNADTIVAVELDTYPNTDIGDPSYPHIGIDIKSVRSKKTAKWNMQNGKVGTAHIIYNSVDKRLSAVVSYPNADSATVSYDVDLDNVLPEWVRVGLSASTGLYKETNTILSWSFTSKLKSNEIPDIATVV
SMILES,composite z-score [1],composite Z-score [2],composite z-score [3],composite z-score [4],composite z-score [5],composite z-score [6],composite z-score [7],composite z-score [8],composite z-score [9],composite z-score [10],composite z-score [11],composite z-score [12],composite z-score [13],composite z-score [14],composite z-score [15],composite z-score [16],z-score [17],composite z-score [18],composite z-score [19],z-score [20]
Cc1cc(C)c(-c2cc([C@H](C)ON=C3[C@H]4CCn5c(=O)n(-c6ccccc6)c(=O)n5[C@H]4[C@H](O)[C@@H]4O[C@H]34)on2)c(C)c1,0.652,-0.853 (inactive),0.125,-0.205,0.311,0.486,0.0647,0.416,0.231,0.706,-0.286,0.748,0.422,0.382,0.692,0.627,1.32,0.652,-0.0095,0.154 (inactive)
COC(=O)[C@@H]1CC[C@H](C)[C@@H](c2ccc(C)cc2)N1C(=O)c1ccc(C=NOC[C@@H](O)COCc2ccco2)cc1,-0.188,-0.93 (inactive),-0.0077,-0.195,-0.746,-1.31,0.171,-1.9,-0.177,-3.62,0.373,-1.79,-0.574,-1.68,-0.526,-1.18,-0.245,-1.09,-0.893,0.193 (inactive)
C=C(/C(=C/C[C@@H](OC(=O)c1ccncc1)c1ccc(OCCO)cc1)c1cnc2ccccc2c1)C(C)C,0.155,-0.128 (inactive),0.201,-0.134,0.675,-0.842,0.727,1.22,0.952,1.08,1.03,1.13,-0.616,0.806,1.43,1.17,0.809,1.5,0.976,-2.06 (inactive)
C=C(/C(=C/C[C@H](OC(C)=O)c1ccc(OCCO)cc1)c1cnc2ccccc2c1)C(C)C,-0.154,-0.229 (inactive),0.0418,-0.146,0.885,0.575,-0.315,1.3,1.2,1.09,0.888,1.19,-0.0763,0.921,1.45,1.31,0.414,1.48,0.585,-0.477 (inactive)
C=CC[C@@H]1C=C[C@H](ON=C(C)CCN2CCc3nc(CC)c(CC)cc3C2)[C@@H](CO)O1,0.7,-2.12 (inactive),0.325,-0.131,0.221,0.226,0.38,0.822,0.971,-0.442,0.242,-0.202,-0.191,-1.5,1.3,0.466,2.17,1.48,0.0749,0.624 (inactive)
C=C(CCCC)C(=O)CC[C@@H](OC(C)=O)c1cccc(OCCO)c1,-0.528,0.0491 (inactive),-0.0933,-0.193,0.767,-0.022,0.953,-0.106,0.582,0.259,0.936,-0.864,-0.0296,-0.75,1.3,0.829,-0.497,0.932,-1.1,-0.879 (inactive)
